Results reported in PubChem BioAssay.
Activity calls are given as the source filed them.

Tested on: XIP peptide (Xip251-270) binding
Experiment: XIP fragment 251-270 binding compounds – biochemical, small-molecule microarray, fluorescence 635/667 nm, 0.1 µg/mL protein, primary screen (AID 1182)
Conditions: fluorescent protein binding, 635 nm, higher = more signal, called active from +8 up or from −8 down

`COc1cc(C(O)C2C=CC3C(=O)N(C)C(=O)C3N2NC(=O)OC(C)(C)C)cc(OC)c1OC` (stereo not given) was tested, and the composite z-score was 1.56 (inactive).
For `CC(=O)NCCCC[C@@H]1NC(=O)[C@H]2C[C@@H](C(=O)NCCCCCN)[C@@H](c3cccc(OCCO)c3)N2C1=O`, the composite z-score was 0.149 (inactive).
With `CC(C)C[C@@H]1NC(=O)[C@@]23C(=O)N[C@@H](Cc4ccccc4)C2[C@H](C)[C@@]2(C)O[C@H]2C3/C=C/C/C=C\CNC(=O)[C@@H]2CCCN2C1=O` (stereo not given in full) the composite z-score was -0.0982 (inactive).
For `CC1C=C(CCCO)C=C(C(=O)OCCS(C)(=O)=O)C(C(=O)OCCS(C)(=O)=O)=CN1Cc1cccc(OC(F)(F)F)c1` (stereo not given), the composite z-score was 0.392 (inactive).
With `CCOC(=O)C1=CC[C@@H](c2ccccc2)N(S(=O)(=O)c2ccc(C)cc2)[C@H]1C=C(C)C` the composite z-score was 0.568 (inactive).
In the case of `CC1CC/C=C\[C@H]2OC34C=CCN(c5ccc(Cl)cc5)C(=O)[C@H]3N(C(CO)C(C)C)C(=O)[C@]4(C)C2C(=O)O1` (stereo not given in full), the composite z-score is reported as -0.279 (inactive).
For `COC(=O)[C@@]1(Cc2ccc(OC)cc2)[C@H]2c3cc(C(=O)N(C)C)n(Cc4cc(C)n(C)n4)c3C[C@H]2CN1C(=O)c1ccccc1`, the composite z-score was 0.254 (inactive).
In the case of `COC(=O)[C@@]1(Cc2ccccc2)[C@H]2c3cc(C(=O)N(C)C)n(Cc4ccc(O)c(OC)c4)c3C[C@H]2CN1C(=O)c1ccccc1`, the composite z-score is reported as 0.332 (inactive).
`COc1ccc(C#Cc2ccc3c(c2)[C@]2(C(=O)N3)[C@H](c3ccc(OCCO)cc3)N3[C@H](c4ccccc4)[C@H](c4ccccc4)OC(=O)[C@H]3[C@@H]2C(=O)N2CCN(c3ncccn3)CC2)cc1` was tested, and the composite z-score was -0.138 (inactive).
For `O=C1CSC(c2cccc([N+](=O)[O-])c2)N1c1ccccc1` (stereo not given), the composite z-score was 0.0504 (inactive).

Tested on: XIP peptide (Xip251-270)
Experiment: compounds binding XIP fragment 251-270 – biochemical, small-molecule microarray, fluorescence 635/667 nm, 0.5 µg/mL protein, primary screen (AID 1183)
Conditions: fluorescence 635 nm, higher = more signal

In order of falling composite z-score:
1. O=C1O[C@H](c2ccccc2)[C@H](c2ccccc2)N2[C@H]1[C@@H](C(=O)N1CCCCCCC1)[C@]1(C(=O)Nc3ccccc31)[C@H]2c1ccc(O)cc1  0.943
2. COCCCNC(=O)[C@]1(CCS(=O)(=O)c2ccccc2)N=C(c2ccc(OCCCO)cc2)O[C@@H]1c1ccccc1  0.919
3. O=[N+]([O-])c1ccc(C[n+]2ccc(-c3ccc(CO)cc3)cc2)o1  0.905
4. C[N+](C)(C)CCCCCCNC(=O)[C@@H]1C[C@@H]2C(=O)NCC(=O)N2[C@@H]1c1ccc(O)cc1  0.87
5. CC(C)(C)OC(=O)CC[C@@]1(C(=O)N2CCCCC2)N=C(c2ccc(OCCCO)cc2)O[C@@H]1c1ccccc1CN=[N+]=[N-]  0.824
6. CC(C)=CCCC(C)=CC(O)C1C=CC2C(=O)N(c3ccccc3)C(=O)C2N1Nc1ccc([N+](=O)[O-])cc1 (stereo not given)  0.817
7. Cc1ccc(F)cc1S(=O)(=O)N[C@@H]1CCN(C(=O)c2ccc(OC(C)C)cc2)C1  0.805
8. COCCOC(=O)N1C(=O)[C@@]2(c3cc(C#CC4(O)CCCCCC4)ccc31)[C@H](C(=O)N1CCc3cc(OC)c(OC)cc3C1)[C@H]1C(=O)O[C@H](c3ccccc3)[C@H](c3ccccc3)N1[C@@H]2c1ccccc1OCCO  0.771
9. COC(=O)[C@@]1(Cc2ccc(OC)cc2)[C@H]2c3cc(C(=O)N(C)C)n(Cc4cc(C)n(C)n4)c3C[C@H]2CN1C(=O)c1ccccc1  0.762
10. COCCOC(=O)N1C(=O)[C@@]2(c3cc(C#CCCO)ccc31)[C@H](c1ccc(OCCO)cc1)N1[C@H](c3ccccc3)[C@H](c3ccccc3)OC(=O)[C@H]1[C@@H]2C(=O)N1CCc2cc(OC)c(OC)cc2C1  0.736
11. CCOC(=O)C1=CC[C@@H](c2ccccc2)N(S(=O)(=O)c2ccc(C)cc2)[C@H]1C=C(C)C  0.721
12. COC(=O)[C@@]1(Cc2ccccc2)[C@H]2c3cc(C(=O)N(C)C)n(Cc4ccc(O)c(OC)c4)c3C[C@H]2CN1C(=O)c1ccccc1  0.664
13. CC(=O)NCCCC[C@@H]1NC(=O)[C@H]2C[C@@H](C(=O)NCCCCCN)[C@@H](c3cccc(OCCO)c3)N2C1=O  0.654
14. CCOC(=O)C[C@H]1[C@H](OC(=O)Cc2ccc3c(c2)OCO3)[C@@H](NC(=O)c2ccccc2)c2cc(OCCCO)ccc2N1C(=O)c1ccccc1  0.643
15. C=CC[C@@]1(C(=O)NCCN2CCOCC2)N=C(c2ccc(OCCCO)cc2)O[C@@H]1c1ccccc1  0.638
16. COC(=O)[C@@]1(Cc2ccccc2)[C@H]2c3cc(C(=O)N(C)C)n(Cc4ccccn4)c3C[C@H]2CN1C(=O)c1ccccc1  0.595
17. C=CCOC(=O)[C@H]1[C@@H]2C(=O)O[C@@H](c3ccccc3)[C@@H](c3ccccc3)N2[C@@H](c2ccc(OCCOC(=O)[C@H]3C[C@H]4C(=O)N[C@@H](CCCCN(C)C)C(=O)N4[C@H]3c3ccc(O)cc3)cc2)[C@]12C(=O)Nc1ccccc12  0.582
18. COc1ccc([Si](C)(C)[C@@H]2[C@@H](CCO)O[C@]3(C(=O)N(Cc4ccccc4)c4ccc(N5CCCCC5=O)cc43)[C@H]2C)cc1  0.565
19. COC(=O)[C@@]1(Cc2ccc(OC)cc2)[C@H]2c3cc(C(=O)N(C)C)n(CCF)c3C[C@H]2CN1C(=O)c1ccccc1  0.449
20. C=C(COC)C(=O)CC[C@H](OC(=O)c1ccccc1-c1ccccc1C(=O)O)c1ccc(CO)o1  0.393
21. CN(C)C(=O)[C@]1(Cc2ccccc2N=[N+]=[N-])N=C(c2ccc(OCCCO)cc2)O[C@@H]1c1ccccc1CN=[N+]=[N-]  0.312
22. CC1CC/C=C\[C@H]2OC34C=CCN(c5ccc(Cl)cc5)C(=O)[C@H]3N(C(CO)C(C)C)C(=O)[C@]4(C)C2C(=O)O1 (stereo not given in full)  0.277
23. COCC(=C=CC[C@@H](O)c1ccccc1OCCO)C[C@@H](O)COCc1ccccc1  0.262
24. COCCOC(=O)N1C(=O)[C@@]2(c3cc(C#CCNC(N)=O)ccc31)[C@H](c1ccc(OCCO)cc1)N1[C@H](c3ccccc3)[C@H](c3ccccc3)OC(=O)[C@H]1[C@@H]2C(=O)N1CCN(c2ncccn2)CC1  0.245
25. C=CCN1C(=O)[C@@]2(O[C@@H](CCn3cc([C@H](O)c4ccccc4)nn3)[C@H]([Si](C)(C)c3ccc(OC)cc3)[C@H]2C)c2cc(NC(=O)c3ccc(OC)cc3)ccc21  0.189
26. CCCc1cc2c(n1Cc1ccc(OC)cc1)C(C)C1CN(C(=O)c3ccccc3)C(C)(C(=O)OC)C21 (stereo not given)  0.174
27. COc1cc(C(O)C2C=CC3C(=O)N(C)C(=O)C3N2NC(=O)OC(C)(C)C)cc(OC)c1OC (stereo not given)  0.157
28. O=C1CSC(c2cccc([N+](=O)[O-])c2)N1c1ccccc1 (stereo not given)  0.143
29. CC1CC/C=C\[C@H]2OC34C=CCN(Cc5ccccc5)C(=O)[C@H]3N(CCO)C(=O)[C@@H]4C2C(=O)O1 (stereo not given in full)  0.108
30. C#CCNS(=O)(=O)N(C)C  0.0198
31. COc1ccc(C#Cc2ccc3c(c2)[C@]2(C(=O)N3)[C@H](c3ccc(OCCO)cc3)N3[C@H](c4ccccc4)[C@H](c4ccccc4)OC(=O)[C@H]3[C@@H]2C(=O)N2CCN(c3ncccn3)CC2)cc1  0.0154
32. CC1C=C(CCCO)C=C(C(=O)OCCS(C)(=O)=O)C(C(=O)OCCS(C)(=O)=O)=CN1Cc1cccc(OC(F)(F)F)c1 (stereo not given)  -0.0318
33. O=C1c2ccccc2C(=O)C2CC([C@H]3Oc4ccccc4S(=O)(=O)N4CCC[C@@H]34)=CCC12 (stereo not given in full)  -0.267
34. O=C(O)[C@@]1(Cc2ccccc2)COC(c2ccc(OCCCO)cc2)=N1  -0.486
35. CC(C)C[C@@H]1NC(=O)[C@@]23C(=O)N[C@@H](Cc4ccccc4)C2[C@H](C)[C@@]2(C)O[C@H]2C3/C=C/C/C=C\CNC(=O)[C@@H]2CCCN2C1=O (stereo not given in full)  -0.791
